Assay results: PubChem BioAssay (NCI)
Where “and” joins values, the source holds several entries; their conditions need not be identical. Equal values may be shown once. Compounds without any hit were thinned out: in the full panel of roughly 79,000, 15% have a hit. Values without a mark were called inactive. Calls of active or inactive are those of the source. Cut-off read from the data, not from the text of the source: active = growth inhibition above about 70%; inactive = the rest.

Key:
[1] = NCI Yeast Anticancer Drug Screen. Data for the rad52 strain (AID 147);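 note: 0% = growth of vehicle-treated control cultures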; conditions: S. cerevisiae rad52 mutant growth inhibition, stronger effect = higher value
Method in brief: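 Measured: yeast growth inhibition. System: strain with a defined DNA damage repair alteration. Reference: vehicle-treated control cultures.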

[2] = NCI Yeast Anticancer Drug Screen. Data for the mgt1 strain (AID 153); conditions: S. cerevisiae mgt1 mutant growth inhibition, stronger effect = higher value
Method in brief: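 After exposure of the mgt1 yeast mutant to compound, growth was measured and reported as inhibition compared with vehicle controls.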

[3] = NCI Yeast Anticancer Drug Screen. Data for the rad50 strain (AID 155);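 note: 0% = growth of vehicle-only cultures of the same strain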; conditions: S. cerevisiae rad50 strain growth inhibition, stronger effect = higher value
Method in brief: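 Yeast carrying a defined DNA repair defect were exposed to test compounds, and growth was compared with vehicle-treated controls to give percent inhibition.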

[4] = NCI Yeast Anticancer Drug Screen. Data for the mec2-1 strain (AID 157); conditions: S. cerevisiae mec2-1 strain, stronger effect = higher value
Method in brief: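 Test agents were screened against the mec2-1 yeast strain, with defined DNA repair or cell cycle alteration. Growth was scored as inhibition against vehicle-only controls.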

[5] = NCI Yeast Anticancer Drug Screen. Data for the rad14 strain (AID 159);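 note: 0% = growth of vehicle-treated control cultures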; conditions: S. cerevisiae rad14 strain growth inhibition, stronger effect = higher value
Method in brief: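 Yeast cells carrying a defined DNA-repair defect were exposed to compounds, and growth inhibition was calculated relative to vehicle-treated control cultures.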

[6] = NCI Yeast Anticancer Drug Screen. Data for the sgs1 mgt1 strain (AID 161);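 note: 0% = growth of cultures given vehicle only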; conditions: S. cerevisiae sgs1 mgt1 strain, stronger effect = higher value
Method in brief: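 Genetically altered yeast, compound exposure, growth inhibition relative to vehicle.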

[7] = NCI Yeast Anticancer Drug Screen. Data for the CLN2oe strain (AID 163);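 note: 0% = growth of vehicle-only control cultures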; conditions: S. cerevisiae CLN2oe strain, stronger effect = higher value
Method in brief: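 Here, growth inhibition in a cell-cycle-altered yeast strain after compound exposure was quantified against vehicle control growth.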

[8] = NCI Yeast Anticancer Drug Screen. Data for the cln2 rad14 strain (AID 165);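 note: 0% = growth equal to vehicle treated cultures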; conditions: S. cerevisiae cln2 rad14 strain, stronger effect = higher value
Method in brief: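 Growth of compound-exposed yeast (cln2 rad14 genotype) measured and expressed as inhibition relative to vehicle.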

[9] = NCI Yeast Anticancer Drug Screen. Data for the bub3 strain (AID 167); conditions: S. cerevisiae bub3 mutant strain, stronger effect = higher value
Method in brief: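 Compounds were applied to a genetically altered yeast strain carrying a cell-cycle control defect. Growth inhibition was scored against vehicle-treated controls.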

[10] = NCI Yeast Anticancer Drug Screen. Data for the wt2 strain (AID 169);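 note: 0% = growth of vehicle-treated yeast cultures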; conditions: S. cerevisiae wt2 strain growth inhibition, stronger effect = higher value
Method in brief: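 Genetically defined yeast strains from a DNA-repair/cell-cycle panel were used. Compound-exposed yeast growth was measured, and the inhibition was calculated relative to vehicle treatment.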

[11] = NCI Yeast Anticancer Drug Screen. Data for the mlh1 strain (AID 171);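 note: 0% = growth of vehicle-treated control cultures of the same strain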; conditions: S. cerevisiae mlh1 strain growth inhibition, stronger effect = higher value
Method in brief: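 Here the genetically defined yeast mutant is grown with each compound, and the extent to which its growth falls below that of vehicle-exposed cells is reported.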

[12] = NCI Yeast Anticancer Drug Screen. Data for the sgs1 strain (AID 173);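 note: 0% = growth of vehicle-only control cultures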; conditions: S. cerevisiae sgs1 mutant, stronger effect = higher value
Method in brief: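 Relative growth inhibition, referenced to vehicle, was determined in a yeast strain with a defined alteration affecting DNA damage repair or cell cycle control after compound exposure.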

[13] = NCI Yeast Anticancer Drug Screen. Data for the mlh1 rad18 strain (AID 175); conditions: S. cerevisiae mlh1 rad18 strain growth inhibition, stronger effect = higher value
Method in brief: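 In this whole-cell yeast screen, a strain with altered DNA damage repair is challenged with compound, and its growth is measured against matched vehicle-treated controls.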

[14] = NCI Yeast Anticancer Drug Screen. Data for the rad18 strain (AID 177); conditions: S. cerevisiae rad18 mutant growth inhibition, stronger effect = higher value
Method in brief: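 Screen uses a yeast strain with a defined lesion in DNA damage repair; compound effect is read as loss of growth compared to untreated vehicle cultures.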

[15] = NCI Yeast Anticancer Drug Screen. Data for the rad50EPP+ strain (AID 151);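 note: 0% = growth of vehicle-treated control cultures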; conditions: S. cerevisiae rad50 mutant strain, stronger effect = higher value
Method in brief: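 One strain with a rad50 alteration (rad50EPP+) was compound-treated, its growth then compared to that of vehicle controls.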

[16] = at 5.0 µM (retest, dose inferred, filed as 0.5)
[17] = at 50.0 µM (retest, dose inferred, filed as 5.0)

## O=C(O)CNC(=S)Nc1ccccc1
[1]; at 1.2 µM
  growth inhibition: -72%
[1]; at 3.7 µM
  growth inhibition: -88%
[1]; at 11.0 µM
  growth inhibition: -22%
[1]; at 33.0 µM
  growth inhibition: 54%
[1]; at 100.0 µM
  growth inhibition: 85% (active)
[2]; at 1.2 µM
  growth inhibition: -36%
[2]; at 3.7 µM
  growth inhibition: -17%
[2]; at 11.0 µM
  growth inhibition: 6%
[2]; at 33.0 µM
  growth inhibition: 77% (active)
[2]; at 100.0 µM
  growth inhibition: 94% (active)
[3]; at 1.2 µM
  growth inhibition: -67%
[3]; at 3.7 µM
  growth inhibition: -68%
[3]; [16]
  growth inhibition: 51%
[3]; at 11.0 µM
  growth inhibition: -48%
[3]; at 33.0 µM
  growth inhibition: 53%
[3]; [17]
  growth inhibition: 82% (active)
[3]; at 50.0 µM
  growth inhibition: 4.35% and 69.5%
[3]; at 100.0 µM
  growth inhibition: 93% (active)
[4]; at 1.2 µM
  growth inhibition: -68%
[4]; at 3.7 µM
  growth inhibition: -21%
[4]; [16]
  growth inhibition: 50%
[4]; at 11.0 µM
  growth inhibition: -8%
[4]; at 33.0 µM
  growth inhibition: 54%
[4]; [17]
  growth inhibition: 85% (active)
[4]; at 50.0 µM
  growth inhibition: 6.5% and 52.1%
[4]; at 100.0 µM
  growth inhibition: 90% (active)
[5]; at 1.2 µM
  growth inhibition: -47%
[5]; at 3.7 µM
  growth inhibition: -41%
[5]; at 11.0 µM
  growth inhibition: -48%
[5]; at 33.0 µM
  growth inhibition: 47%
[5]; at 100.0 µM
  growth inhibition: 91% (active)
[6]; [16]
  growth inhibition: -9%
[6]; [17]
  growth inhibition: 91% (active)
[6]; at 50.0 µM
  growth inhibition: 5.2% and 64.6%
[7]; at 1.2 µM
  growth inhibition: 2%
[7]; at 3.7 µM
  growth inhibition: -9%
[7]; at 11.0 µM
  growth inhibition: -3%
[7]; at 33.0 µM
  growth inhibition: 52%
[7]; at 100.0 µM
  growth inhibition: 86% (active)
[8]; [16]
  growth inhibition: 63%
[8]; [17]
  growth inhibition: 92% (active)
[8]; at 50.0 µM
  growth inhibition: 36.6% and 42%
[9]; at 1.2 µM
  growth inhibition: -46%
[9]; at 3.7 µM
  growth inhibition: -39%
[9]; [16]
  growth inhibition: 6%
[9]; at 11.0 µM
  growth inhibition: -15%
[9]; at 33.0 µM
  growth inhibition: 49%
[9]; [17]
  growth inhibition: 85% (active)
[9]; at 50.0 µM
  growth inhibition: 8.5% and 53.4%
[9]; at 100.0 µM
  growth inhibition: 89% (active)
[10]; at 1.2 µM
  growth inhibition: -74%
[10]; at 3.7 µM
  growth inhibition: -64%
[10]; at 11.0 µM
  growth inhibition: -49%
[10]; at 33.0 µM
  growth inhibition: 31%
[10]; at 100.0 µM
  growth inhibition: 88% (active)
[11]; at 1.2 µM
  growth inhibition: -63%
[11]; at 3.7 µM
  growth inhibition: -56%
[11]; at 11.0 µM
  growth inhibition: -30%
[11]; at 33.0 µM
  growth inhibition: 53%
[11]; at 100.0 µM
  growth inhibition: 93% (active)
[12]; at 1.2 µM
  growth inhibition: -55%
[12]; at 3.7 µM
  growth inhibition: -51%
[12]; at 11.0 µM
  growth inhibition: -39%
[12]; at 33.0 µM
  growth inhibition: 56%
[12]; at 100.0 µM
  growth inhibition: 91% (active)
[13]; [16]
  growth inhibition: 33%
[13]; [17]
  growth inhibition: 70% (active)
[13]; at 50.0 µM
  growth inhibition: 3.45% and 54.6%
[14]; at 1.2 µM
  growth inhibition: -56%
[14]; at 3.7 µM
  growth inhibition: -17%
[14]; at 11.0 µM
  growth inhibition: -21%
[14]; at 33.0 µM
  growth inhibition: 53%
[14]; at 100.0 µM
  growth inhibition: 82% (active)

## Cc1c2cc[n+](Cc3ccc(I)cc3)cc2c(C)c2c1[nH]c1ccccc12
[1]; at 1.2 µM
  growth inhibition: 39%
[1]; at 3.7 µM
  growth inhibition: 36%
[1]; at 11.0 µM
  growth inhibition: 96% (active)
[1]; at 33.0 µM
  growth inhibition: 98% (active)
[1]; at 100.0 µM
  growth inhibition: 95% (active)
[15]; at 1.2 µM
  growth inhibition: 30%
[15]; at 3.7 µM
  growth inhibition: 29%
[15]; at 11.0 µM
  growth inhibition: 34%
[15]; at 33.0 µM
  growth inhibition: 90% (active)
[15]; at 100.0 µM
  growth inhibition: 96% (active)
[2]; at 1.2 µM
  growth inhibition: 9%
[2]; at 3.7 µM
  growth inhibition: -1%
[2]; at 11.0 µM
  growth inhibition: 90% (active)
[2]; at 33.0 µM
  growth inhibition: 97% (active)
[2]; at 100.0 µM
  growth inhibition: 96% (active)
[3]; at 1.2 µM
  growth inhibition: 18%
[3]; at 3.7 µM
  growth inhibition: 12%
[3]; [16]
  growth inhibition: 5%
[3]; at 11.0 µM
  growth inhibition: 96% (active)
[3]; at 33.0 µM
  growth inhibition: 95% (active)
[3]; [17]
  growth inhibition: 93% (active)
[3]; at 50.0 µM
  growth inhibition: 85.5% (active)
[3]; at 100.0 µM
  growth inhibition: 89% (active)
[4]; at 1.2 µM
  growth inhibition: 19%
[4]; at 3.7 µM
  growth inhibition: 8%
[4]; [16]
  growth inhibition: 33%
[4]; at 11.0 µM
  growth inhibition: 96% (active)
[4]; at 33.0 µM
  growth inhibition: 97% (active)
[4]; [17]
  growth inhibition: 95% (active)
[4]; at 50.0 µM
  growth inhibition: 87.2% (active)
[4]; at 100.0 µM
  growth inhibition: 95% (active)
[6]; [16]
  growth inhibition: 74% (active)
[6]; [17]
  growth inhibition: 94% (active)
[6]; at 50.0 µM
  growth inhibition: 85.8% (active)
[7]; at 1.2 µM
  growth inhibition: 14%
[7]; at 3.7 µM
  growth inhibition: 19%
[7]; at 11.0 µM
  growth inhibition: 92% (active)
[7]; at 33.0 µM
  growth inhibition: 97% (active)
[7]; at 100.0 µM
  growth inhibition: 94% (active)
[8]; [16]
  growth inhibition: 17%
[8]; [17]
  growth inhibition: 94% (active)
[8]; at 50.0 µM
  growth inhibition: 86% (active)
[9]; at 1.2 µM
  growth inhibition: 18%
[9]; at 3.7 µM
  growth inhibition: 18%
[9]; [16]
  growth inhibition: 55%
[9]; at 11.0 µM
  growth inhibition: 97% (active)
[9]; at 33.0 µM
  growth inhibition: 96% (active)
[9]; [17]
  growth inhibition: 94% (active)
[9]; at 50.0 µM
  growth inhibition: 83.3% (active)
[9]; at 100.0 µM
  growth inhibition: 89% (active)
[10]; at 1.2 µM
  growth inhibition: -21%
[10]; at 3.7 µM
  growth inhibition: -24%
[10]; at 11.0 µM
  growth inhibition: 87% (active)
[10]; at 33.0 µM
  growth inhibition: 97% (active)
[10]; at 100.0 µM
  growth inhibition: 96% (active)
[11]; at 1.2 µM
  growth inhibition: 35%
[11]; at 3.7 µM
  growth inhibition: 35%
[11]; at 11.0 µM
  growth inhibition: 95% (active)
[11]; at 33.0 µM
  growth inhibition: 97% (active)
[11]; at 100.0 µM
  growth inhibition: 96% (active)
[12]; at 1.2 µM
  growth inhibition: 42%
[12]; at 3.7 µM
  growth inhibition: 27%
[12]; at 11.0 µM
  growth inhibition: 96% (active)
[12]; at 33.0 µM
  growth inhibition: 97% (active)
[12]; at 100.0 µM
  growth inhibition: 96% (active)
[13]; [16]
  growth inhibition: 35%
[13]; [17]
  growth inhibition: 94% (active)
[13]; at 50.0 µM
  growth inhibition: 89.8% (active)
[14]; at 1.2 µM
  growth inhibition: 40%
[14]; at 3.7 µM
  growth inhibition: 31%
[14]; at 11.0 µM
  growth inhibition: 97% (active)
[14]; at 33.0 µM
  growth inhibition: 96% (active)
[14]; at 100.0 µM
  growth inhibition: 93% (active)
